Pf growth 96h = P. falciparum growth inhibition at 96 hours; 6.9% of 320,000 active; Potency, µM (doses to about 28.7 µM), most hits filed as inhibitors; AID 504834; P. falciparum luciferase reporter growth, 96 h
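Compounds incubated with erythrocytes infected by luciferase-expressing P. falciparum (2% hematocrit, 0.05% parasitemia final) for 96 hours, 37 C in 5% CO2. Growth inhibition scored as decreased luciferase luminescence.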
AMA1 RON2 block = AMA1-RON2 (P. falciparum) interaction inhibition; 0.2% of 360,000 active; AlphaScreen AMA1-biotinylated RON2 peptide binding; Potency, µM (series often up to 58.2 µM), most hits filed as inhibitors; note: nearly all actives have a fitted effect of over 45% in size
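AMA1 (3D7) with his tag at 25 nM final met compounds first, then biotinylated RON2 peptide at 25 nM; detection used donor plus acceptor beads, 10 µg/mL apiece, read by AlphaScreen after 30 min at room temperature.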
Pf growth 48h = P. falciparum growth inhibition at 48 hours (one generation). P. falciparum luciferase growth in erythrocytes, 48 h. Potency, µM (top dose mostly 28.7 µM), most hits filed as inhibitors. 5.9% of 310,000 active
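Growth was read as firefly luciferase luminescence after a 48 h, 37 C, 5% CO2 exposure of compounds to reporter-bearing P. falciparum cultures (0.1% parasitemia, 2% hematocrit final) in Albumax-supplemented RPMI 1640.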
HCV inh = HCV inhibition. 3.4% of 340,000 active. Potency, µM (series often up to 41.8 µM), most hits filed as inhibitors. Huh7.5.1 HCVcc-Cre infection, luciferase reporter, 44 h
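Luciferase read-out (15 sec integration) after a 15 min room-temperature substrate step quantifies HCVcc-Cre infection. Cells, 1,000 per well, had compound added 4 h post-plating, then virus at ~0.5 moi, and were cultured 44 h.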
Numbers stand for hits; [ ] = dose if it differs, or a comment. A selection: hits, their analogues and other compounds. The true share with any hit is near 11%. Calls come from the whole dose curve; as a rule, active = well fitted curve in the direction sought with a large enough effect; inconclusive = small, poorly fitted or top-dose-only effect, or another doubt; inactive = no such curve, though single readings can be large; an effect the other way counts as inactive or inconclusive.

What do the screens show for `CCOc1ccccc1Nc1nc(-c2sc(C)nc2C)cs1`?
Pf growth 96h: inactive; AMA1 RON2 block: inconclusive; Pf growth 48h: inconclusive; HCV inh: inconclusive

Results for CN(C)C(CNC(=O)c1cc(S(=O)(=O)N2CCOCC2)ccc1F)c1cccs1 (stereo unspecified) ?
AMA1 RON2 block: inactive; HCV inh: inactive

How did COC(=O)[C@@]1(C(C)C)N=C(c2cc(OC)c(OC)c(OC)c2)[C@]2(O1)C(=O)Nc1ccccc12 do in these assays?
AMA1 RON2 block: inactive

What do the screens show for `O=C1C(c2ccccc2)=C(N2CC2)c2ccccc21`?
Pf growth 96h: 3.7µM; AMA1 RON2 block: 28.2µM; Pf growth 48h: 5.86µM; HCV inh: inactive

How did CCN(CC)c1ccc(/C=N/OCC(=O)N2CCCc3ccccc32)cc1 do in these assays?
Pf growth 96h: inactive; AMA1 RON2 block: 28.2µM; Pf growth 48h: inactive; HCV inh: inactive

What do the screens show for `Clc1ccc(Nc2ccc(NCc3ccccc3)nn2)cc1`?
Pf growth 96h: 1.85µM; AMA1 RON2 block: inactive; Pf growth 48h: 4.65µM; HCV inh: inconclusive

Results for CCN(CC(=O)Nc1ccc(OC)cc1)C(=O)c1ccc(OCc2c(C)noc2C)cc1 ?
AMA1 RON2 block: inactive; HCV inh: inactive

Results for O=S(=O)(Nc1nc2ccccc2nc1Cl)c1ccccc1 ?
Pf growth 96h: inactive; AMA1 RON2 block: inactive; Pf growth 48h: inactive; HCV inh: inactive

What do the screens show for `COc1ccc(NC(=O)c2[nH]c(C)c(C(C)=O)c2C)cc1S(=O)(=O)N1CCOCC1`?
Pf growth 96h: inactive; AMA1 RON2 block: inactive; Pf growth 48h: inactive; HCV inh: inconclusive

What do the screens show for `CCOC(=O)C1=NNC(C(=O)OCC)C1c1ccccc1` (stereo unspecified)?
AMA1 RON2 block: inactive; HCV inh: inactive

What do the screens show for `CCN(Cc1nc2ccccc2c(=O)[nH]1)C(=O)c1cccc(S(=O)(=O)N2CCc3ccccc32)c1`?
Pf growth 96h: inconclusive; AMA1 RON2 block: inactive; Pf growth 48h: 10µM; HCV inh: inconclusive

What do the screens show for `Cc1ccc(NC(=O)CN(C)S(=O)(=O)c2ccc3c(c2)n(C)c(=O)c(=O)n3C)cc1`?
Pf growth 96h: 11.7µM; AMA1 RON2 block: inactive; Pf growth 48h: inconclusive; HCV inh: inactive

How did COc1ccccc1NC(=O)COc1cc(Br)c(CNCCCN2CCOCC2)cc1OC do in these assays?
Pf growth 96h: inactive; AMA1 RON2 block: inactive; Pf growth 48h: inconclusive; HCV inh: 11.2µM

How did NC(=O)c1ccc(-n2nnnc2SCC(=O)NC2CCCCC2)cc1 do in these assays?
Pf growth 96h: 13µM; AMA1 RON2 block: inactive; Pf growth 48h: inactive; HCV inh: inactive

How did Cc1ccccc1NC(=O)Cn1nnc(S(=O)(=O)c2ccc(C(C)(C)C)cc2)c1N do in these assays?
Pf growth 96h: inactive; AMA1 RON2 block: inactive; Pf growth 48h: inactive; HCV inh: inconclusive

What do the screens show for `CNC(=O)Cn1nc(-c2ccc(Cl)cc2)c2ccccc2c1=O`?
Pf growth 96h: inactive; AMA1 RON2 block: inactive; Pf growth 48h: inactive; HCV inh: inactive

What do the screens show for `O=C(COc1ccc(F)cc1Cl)Nc1cc(S(=O)(=O)N2CCOCC2)ccc1N1CCCCC1`?
Pf growth 96h: 2.08µM; AMA1 RON2 block: inactive; Pf growth 48h: 4.15µM; HCV inh: inconclusive

Results for CCOc1ccc(NC2=CC(=O)C(=O)c3ccccc32)cc1 ?
AMA1 RON2 block: inactive; HCV inh: inconclusive

What do the screens show for `CC(OC(=O)[C@@H](NC(=O)OCc1ccccc1)C(C)C)C(=O)Nc1ccc(N2CCOCC2)cc1` (stereo partly specified)?
AMA1 RON2 block: inactive; HCV inh: inactive

Results for O=C(OCc1nnc(-c2ccc([N+](=O)[O-])cc2)o1)c1ccc(F)c(S(=O)(=O)N2CCOCC2)c1 ?
Pf growth 96h: inactive; AMA1 RON2 block: inactive; Pf growth 48h: inactive; HCV inh: inactive

How did COc1cc(/C=N/N=C(N)N)ccc1OCc1ccccc1Cl do in these assays?
Pf growth 96h: inactive; AMA1 RON2 block: inactive; Pf growth 48h: 2.62µM; HCV inh: 14.1µM

What do the screens show for `Cc1ccc2cccc(OCCCOc3ccccc3F)c2n1`?
Pf growth 96h: inactive; AMA1 RON2 block: inactive; Pf growth 48h: inactive; HCV inh: 10µM

Results for COCCN=C1Sc2nc3c(C)cccc3cc2CN1Cc1ccco1 ?
Pf growth 96h: inactive; AMA1 RON2 block: inactive; Pf growth 48h: 8.3µM; HCV inh: inactive

How did CCOC(=O)c1[nH]c2ccc(Br)cc2c1NC(=O)CCN1CCN(C(=O)OCC)CC1 do in these assays?
Pf growth 96h: inactive; AMA1 RON2 block: inactive; Pf growth 48h: 10.4µM; HCV inh: inactive

What do the screens show for `CC1Nc2ccccc2C(=O)N1NC(=O)c1ccc(Br)cc1` (stereo unspecified)?
Pf growth 96h: 8.3µM; AMA1 RON2 block: inactive; Pf growth 48h: inactive; HCV inh: inactive

What do the screens show for `CC(=O)OCC(=O)[C@@]12OC3(CCCC3)O[C@@H]1C[C@H]1[C@@H]3CCC4=CC(=O)C=C[C@]4(C)[C@@]3(F)[C@@H](O)C[C@@]12C`?
Pf growth 96h: 10µM; AMA1 RON2 block: inactive; Pf growth 48h: 12µM; HCV inh: inactive[8.37 µM]

How did COC(=O)c1cc(=O)n(CCc2ccccc2)c(=Nc2ccc(F)cc2)s1 do in these assays?
Pf growth 96h: 4.15µM; AMA1 RON2 block: inactive; Pf growth 48h: inconclusive; HCV inh: inactive

Results for COc1ccc(-c2c[n+](CC(=O)c3cccs3)c3n2CCC3)cc1 ?
Pf growth 96h: inconclusive; AMA1 RON2 block: inactive; Pf growth 48h: 2.3µM; HCV inh: inconclusive

How did CC1CCN(S(=O)(=O)c2ccc3c(c2)C(=NO)c2cc(S(=O)(=O)N4CCC(C)CC4)ccc2-3)CC1 do in these assays?
Pf growth 96h: 5.9µM; AMA1 RON2 block: inactive; Pf growth 48h: inconclusive; HCV inh: 2µM

What do the screens show for `CC(C)/C(=N/Nc1ccccc1[N+](=O)[O-])c1ccccc1`?
Pf growth 96h: 8.3µM; AMA1 RON2 block: inconclusive; Pf growth 48h: inactive; HCV inh: inconclusive

How did CCC(=O)OCC(=O)N=c1sccn1Cc1ccccc1Cl do in these assays?
Pf growth 96h: inconclusive; AMA1 RON2 block: inactive; Pf growth 48h: inconclusive; HCV inh: inactive

How did CSc1cccc(NC(=O)c2cnn3ccccc23)c1 do in these assays?
Pf growth 96h: inactive; AMA1 RON2 block: inactive; Pf growth 48h: inactive; HCV inh: inactive

What do the screens show for `COc1cc(-c2noc(C)c2C#Cc2ccc(N)cc2)cc(OC)c1OC`?
Pf growth 96h: inconclusive; AMA1 RON2 block: inactive; Pf growth 48h: inactive; HCV inh: 2.24µM

How did COc1ccc(N2CCN(C(=S)NCc3ccccc3)CC2)cc1 do in these assays?
Pf growth 96h: inconclusive; AMA1 RON2 block: inactive; Pf growth 48h: inactive; HCV inh: inactive

Results for CC(=O)Nc1cc(-c2cccc(C(=O)NCCN(C)C)c2)cn2c(-c3cccc(C(F)(F)F)c3)cnc12 ?
AMA1 RON2 block: inactive

Results for COc1ccc2c(c1OC)C(=O)OC2Nc1nc(-c2cccc([N+](=O)[O-])c2)cs1 (stereo unspecified) ?
Pf growth 96h: inactive; AMA1 RON2 block: inactive; Pf growth 48h: inactive; HCV inh: inactive

Screening results from PubChem.
